Reference: publication PMC4336329 (PLoS ONE, 2015)
The campaign covered roughly 310,000 compounds. About 14,000 (4.5%) showed an effect of 50% or more. The effect is printed as a negative number. What follows is part of a selection rich in strong results, with near analogues and random picks from the rest.

Molecular target: human ether-à-go-go-related gene (hERG) potassium channel (human, UniProt Q12809)
Test: primary screen, population patch clamp on CHO cells stably expressing hERG; higher = less effect of the substance
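Further: peak tail current of the secondary pulse compared with the same well before compound.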

Chain of human ether-à-go-go-related gene (hERG) potassium channel (Q12809 whole entry, looked up): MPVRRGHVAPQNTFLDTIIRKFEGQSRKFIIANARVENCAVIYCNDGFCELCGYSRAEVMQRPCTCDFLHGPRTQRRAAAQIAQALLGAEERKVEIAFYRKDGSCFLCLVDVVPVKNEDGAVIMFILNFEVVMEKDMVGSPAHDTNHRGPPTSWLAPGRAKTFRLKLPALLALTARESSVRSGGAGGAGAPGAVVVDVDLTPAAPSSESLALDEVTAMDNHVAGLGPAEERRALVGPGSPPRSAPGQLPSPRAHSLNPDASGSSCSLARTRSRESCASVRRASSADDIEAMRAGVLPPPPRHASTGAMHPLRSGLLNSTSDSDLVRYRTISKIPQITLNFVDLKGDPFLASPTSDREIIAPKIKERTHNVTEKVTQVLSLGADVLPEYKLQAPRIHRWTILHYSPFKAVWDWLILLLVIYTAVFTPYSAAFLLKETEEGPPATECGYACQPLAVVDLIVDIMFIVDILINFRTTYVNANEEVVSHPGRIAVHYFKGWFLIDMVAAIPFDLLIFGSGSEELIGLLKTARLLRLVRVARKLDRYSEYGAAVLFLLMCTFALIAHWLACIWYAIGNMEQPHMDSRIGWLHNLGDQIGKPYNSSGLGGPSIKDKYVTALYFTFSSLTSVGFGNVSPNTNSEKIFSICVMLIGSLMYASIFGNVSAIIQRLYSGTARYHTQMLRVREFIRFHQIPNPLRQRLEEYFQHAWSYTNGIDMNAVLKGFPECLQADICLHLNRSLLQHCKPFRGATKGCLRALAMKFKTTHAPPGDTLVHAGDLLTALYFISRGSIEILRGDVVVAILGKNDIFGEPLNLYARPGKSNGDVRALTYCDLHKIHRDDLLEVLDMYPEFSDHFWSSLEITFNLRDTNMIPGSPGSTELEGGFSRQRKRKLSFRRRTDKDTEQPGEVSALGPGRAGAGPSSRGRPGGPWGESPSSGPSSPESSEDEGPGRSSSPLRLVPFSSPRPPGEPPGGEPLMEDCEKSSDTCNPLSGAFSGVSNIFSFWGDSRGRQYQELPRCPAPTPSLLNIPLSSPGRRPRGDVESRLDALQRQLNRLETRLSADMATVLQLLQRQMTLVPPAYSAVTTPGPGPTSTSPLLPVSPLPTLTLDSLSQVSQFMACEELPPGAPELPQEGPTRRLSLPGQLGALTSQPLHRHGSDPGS

Structure (SMILES) | hERG current change (%, negative = inhibition) at 10uM [%]
CCOC(=O)c1c(NC(=O)COC(=O)c2ccccn2)sc(C(=O)N(C)C)c1C | 4.44
CC1CN(CCOc2ccccc2-c2ccccc2)CC(C)O1.O=C(O)C(=O)O (stereo not shown) | -9.99
CCc1nccn1CCC(=O)N1CCCC(N2CCN(c3cccc(Cl)c3)CC2)C1 (stereo not shown) | -36.1
COc1cccc(C(CC(=O)O)NS(=O)(=O)c2ccc3c(c2)N(C(C)=O)CC(C)O3)c1 (stereo not shown) | 24.4
CC(C)n1cc([C@@H]2C[C@H]3CN(Cc4cccc(Cl)c4)C(=O)[C@]34CCCN24)cn1 | -33.7
Cc1ccsc1/C=N/NC(=O)CNC(=O)c1ccc(S(=O)(=O)N2CCOCC2)cc1 | 2.86
CC(C)C(=O)N1CCN(c2ccc(NC(=O)c3ccc4c(c3)OCCO4)cc2Cl)CC1 | -15
CCc1ccccc1NC(=O)CSc1nc2ccccc2nc1N1CCOCC1 | -15.1
Cn1c(C(=O)NCc2ccccn2)cc2c(=O)n3ccccc3nc21 | -1.42
Cc1oc(-c2cccc(Cl)c2)nc1CN1CCCC(C(=O)NCc2ccco2)C1 (stereo not shown) | -73
CCN1CCCC1CNc1ncnc2c1[nH]c1ccc(Cl)cc12 (stereo not shown) | -77.1
Cc1ccsc1C1NC(=O)c2ccccc2N1 (stereo not shown) | 5.58
Cc1c(C(=O)N2CC(C)OC(C)C2)sc2nc(-c3ccc(F)cc3)cn12 (stereo not shown) | -38.4
COc1ccccc1N1CCN(C2CCN(S(=O)(=O)c3ccc(NC(C)=O)cc3)CC2)CC1 | 0.727
CCN1C(=NCCOC)N[C@@H](CCc2ccccc2)[C@H](C(=O)OC)[C@H]1C | -1.21
CCN(CC)CCN(C(=O)c1ccc(Br)s1)c1nc2cc3c(cc2s1)OCO3.Cl | -12
Cl.Fc1ccccc1COc1ccc(Br)cc1CNCC1CCCO1 (stereo not shown) | -68.3
Cc1cc(Nc2cccc([N+](=O)[O-])c2)c2cccc(C)c2n1.Cl | -77.3
Cc1cc(-n2c(=O)c(C#N)cc3c(=O)n4ccccc4nc32)no1 | -17
COc1ccccc1C(=O)NCC(=O)Nc1cccnc1 | 20.5
Cc1ccc(Oc2cc(NN3CCCCC3)c([N+](=O)[O-])cc2[N+](=O)[O-])c([N+](=O)[O-])c1 | -10.3
COCCCNC(=O)C1CCN(C(=O)c2oc3cc4sc(N(C)C)nc4cc3c2C)CC1 | 7.03

Structure (SMILES) | hERG current change (%, negative = inhibition) at 10uM [%]
Cc1ccc(C(=O)NCCN2C3=NC[C@@H](Cc4ccccc4)N3C[C@H]2Cc2ccc(O)cc2)cc1Br | -71.1
COc1ccc(F)c(CN(C)CC2CCCN(CCc3ccc(F)cc3)C2)c1 (stereo not shown) | -73.4
CCOC(=O)C1CN(S(=O)(=O)c2ccc(C)cc2)c2cc(S(=O)(=O)CC)ccc2O1 (stereo not shown) | -41
Cc1cccc2c1-c1sc(C(=O)N3CCc4ccccc4C3)cc1CO2 | -2.75
COc1ccc(C2CC(c3ccc(Br)cc3)=NN2C(=O)CCC(=O)O)cc1OC (stereo not shown) | 9.97
O=C(Cc1coc2cc3c(cc12)CCC3)NC1CCCCCCC1 | 0.532
O=C1C=C(Nc2ccc(Cl)cc2)CC(c2ccco2)C1 (stereo not shown) | -1.85
C=CCCC(=O)NC1CC(C)(C)Cc2c1cnn2-c1cccc(F)c1 (stereo not shown) | -68.4
CCOC(=O)C1CCN(Cc2ccc(-c3ccccc3)cc2)CC1 | -28.8
N#CCCN(Cc1cccnc1)C(=O)Nc1ccc(Cl)c(Cl)c1 | -26
COc1cc2c(cc1OC)CN(c1ccc(F)cc1[N+](=O)[O-])CC2 | -27.9
CCOC(=O)c1sc(S(C)(=O)=O)c2c1CCc1conc1-2 | 8.59
O=C1CC2(CCN(C(=O)c3ccccc3[N+](=O)[O-])CC2)Oc2ccccc21 | -62
Cc1ccc(OCCSc2nnc(-c3ccncc3)n2C)cc1 | -28.9
COc1ccc(N2C(=O)CCC(C(=O)N3CCC(C(N)=O)CC3)C2c2ccc(F)cc2)cc1 (stereo not shown) | -2.18
Cc1cc(=O)[nH]c(SCC(=O)Nc2ccc3c(c2)CCC3)c1C#N | -6.4
CCOc1ccc(CCNC(=O)c2cccc(C#N)c2)cc1OCC | -6.55
CCN1C(=O)/C(=C/N(C)c2ccccc2)OC1=S | -8.25
CC(C)C(c1nnnn1Cc1ccc(F)cc1)N1CCN(C2CCCC2)CC1 (stereo not shown) | -38.2
COC(=O)C(Cc1ccccc1)OS(N)(=O)=O (stereo not shown) | 16.1
CCN(CC)CCCNC(=O)CNC(=O)c1nn(-c2ccc(OC)cc2)c(=O)c2ccccc12 | 23.8
